Screening data (PubChem)
Rows were chosen to be rich in hits. Some 7.2% of all compounds tested hit in one or more screens of this group.
Efflux pump inh: blocks antifungal efflux pumps in multiplex yeast assay; inhibition, % at 10 µM; S. cerevisiae Candida pump triplex, Nile Red efflux; AID 485275; actives 0.44% (n = 330,000);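 active = plate passing quality check with inhibition over a set limit, or well fluorescence over plate mean plus 4 SD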;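 note: Nile Red retained in pooled yeast measured as flow cytometry median fluorescence; higher means more Nile Red kept so more efflux inhibition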
ALR inh: blocks human ALR sulfhydryl oxidase activity; inhibition, % (test concentration not listed); P55789; actives 3.8% (n = 290,000); purified ALR, DTT oxidation, H2O2 HRP-luminol luminescence; AID 485317;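 active = mean replicate inhibition above about 79%, with every replicate also reaching it, limit read from the data; inconclusive = only one of the two criteria met; inactive = mean below limit and not every replicate reaching it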
Bfl-1 A1 inh: inhibitors of the anti-apoptotic protein A1, read as caspase activation | MEF A1-2A-BIM cells, Caspase-Glo 3/7 luminescence, 3 h; percent of clofoctol response, vehicle zero | actives 0.066% (n = 330,000) | caspase activation, % (concentration not given with the values);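 active = over half of replicate activation scores above 10%, or exactly half above 10 with the replicate mean above 10; inconclusive = replicate mean below 10 yet half the replicates above 10; inactive = over half of replicates below 10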
AHR activator: activators of human aryl hydrocarbon receptor; actives 2.5% (n = 320,000); AID 2796; AHR-responsive luciferase reporter cells, luminescence; activation, % at 5 µM; P35869; in the data active = activation above about 47%
SUMO Mot1 rescue: SUMOylation pathway inhibition by Mot1-301 growth rescue; S. cerevisiae Mot1-301 growth rescue, ATP luminescence, 38.5C; percent above DMSO median, 100 means doubled; growth rescue, % at 18.8 µM; actives 1% (n = 320,000);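 active = every valid replicate shows activation above 250% relative to neutral control wells; inactive = the rest, any valid replicate at or below 250%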
VLA-4 inh: inhibition in a human VLA-4 binding assay; P13612; VLA-4 expressing cells, ligand binding flow cytometry; inhibition, % (about 7 µM as worked out from the volumes in the protocol); actives 0.2% (n = 330,000); AID 2557; in the data active = inhibition above about 50%
Target sequence (P13612 whole entry, looked up): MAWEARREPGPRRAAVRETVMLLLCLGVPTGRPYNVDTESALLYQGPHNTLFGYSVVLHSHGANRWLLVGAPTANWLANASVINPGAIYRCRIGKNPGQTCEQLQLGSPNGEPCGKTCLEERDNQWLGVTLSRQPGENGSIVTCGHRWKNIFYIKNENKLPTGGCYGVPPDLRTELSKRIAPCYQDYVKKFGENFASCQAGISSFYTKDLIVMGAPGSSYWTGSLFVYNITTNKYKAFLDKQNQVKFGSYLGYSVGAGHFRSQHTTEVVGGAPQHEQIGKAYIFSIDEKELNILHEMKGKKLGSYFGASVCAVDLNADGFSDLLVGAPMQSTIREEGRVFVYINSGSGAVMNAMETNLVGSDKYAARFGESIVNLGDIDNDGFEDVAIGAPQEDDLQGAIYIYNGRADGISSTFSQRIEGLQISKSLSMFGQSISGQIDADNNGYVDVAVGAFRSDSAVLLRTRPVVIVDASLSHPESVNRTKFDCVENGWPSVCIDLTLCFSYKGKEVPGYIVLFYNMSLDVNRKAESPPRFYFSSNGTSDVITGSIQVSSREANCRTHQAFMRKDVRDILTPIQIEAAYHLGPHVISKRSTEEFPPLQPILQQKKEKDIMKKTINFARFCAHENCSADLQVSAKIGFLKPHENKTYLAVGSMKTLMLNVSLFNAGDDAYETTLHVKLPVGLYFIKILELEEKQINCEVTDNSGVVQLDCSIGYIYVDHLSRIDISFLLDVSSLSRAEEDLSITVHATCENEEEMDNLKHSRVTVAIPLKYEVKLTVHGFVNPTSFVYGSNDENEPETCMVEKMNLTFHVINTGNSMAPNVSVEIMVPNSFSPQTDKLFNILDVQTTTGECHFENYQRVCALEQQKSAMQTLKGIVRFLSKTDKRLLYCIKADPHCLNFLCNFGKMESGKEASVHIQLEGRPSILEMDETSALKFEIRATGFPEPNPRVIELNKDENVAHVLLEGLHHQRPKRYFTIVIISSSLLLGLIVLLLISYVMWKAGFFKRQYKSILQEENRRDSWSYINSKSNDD
Large screens that a line does not name were inactive.

CCOc1ccc(/C=N/NC(=O)NC23CC4CC(CC(C4)C2)C3)cc1O	ALR inh 99
CCn1cnc2cc(NC(=O)c3cccs3)ccc21	none (no result: ALR inh)
CCC(=O)N/N=c1/sc2ccccc2n1C	none
CCCc1nc(SCC(=O)Nc2nnc(CC)s2)c2c(=O)n(C)c(=O)n(C)c2n1	none
COc1ccc(/C=N/NC(=O)CCc2c(C)n[nH]c2C)cc1O	ALR inh 99.4
O=c1cc(C(F)(F)F)nc(SC/C=C/c2ccccc2)[nH]1	ALR inh 78
CN(C)C(=O)CCc1ccc2c3c([nH]c2c1)[C@]1(C)[C@@H](C(=O)N2CCOCC2)C[C@H](CC(=O)NCCC2=CCCCC2)C(=O)N1CC3	none (no result: ALR inh, Bfl-1 A1 inh, AHR activator, SUMO Mot1 rescue, VLA-4 inh)
Cc1ccc2cc(CCNC(=O)c3ccc(C)c([N+](=O)[O-])c3)c(=O)[nH]c2c1	none
Cc1c(C(=O)NC2=NCCS2)oc2ccccc12	ALR inh 97, AHR activator 64
COc1ccc(N2CCN(C(=O)Cc3ccc(OC)c(OC)c3)CC2)cc1	ALR inh 87.9
COc1ccccc1NC(=O)C(C)OC(=O)CCC1CCCCC1 (stereo not given)	none
O=C(CN1CCN(Cc2ccccc2)CC1)Nc1ccc([N+](=O)[O-])cc1C(=O)Nc1ccccc1F	none
CCOC(=O)N1CCN(S(=O)(=O)c2ccc(OCC)c(C)c2)CC1	none
O=c1[nH]nc(Cc2ncc(C(F)(F)F)cc2Cl)c2ccccc12	none
O=C(CSc1nnc(-c2ccc3c(c2)OCO3)o1)Nc1ncc(C(F)(F)F)cc1Cl	none (no result: ALR inh)
O=C(Nc1ccc(Cl)c([N+](=O)[O-])c1)c1cnccn1	AHR activator 70 (no result: ALR inh)
Cc1ccccc1OCCC(=O)Nc1ccccc1C(=O)N1CCCCC1	none
Cc1ccc(C(=O)CSc2nc(N)cc(=O)[nH]2)cc1	ALR inh 99
CC(C)Cn1c(S(=O)(=O)O)nc2ccccc21	none
Cc1ccc(N(CC(=O)N2CCc3ccccc3C2)S(C)(=O)=O)cc1	none
COc1ccc(NC(=O)C2CCN(S(=O)(=O)c3ccc4c(c3)NC(=O)CO4)CC2)cc1	none
O=C(O)CNC(=O)CC1S/C(=N/N=C2/NC(=O)CS2)NC1=O (stereo not given)	ALR inh 90
CCc1nnc(NC(=O)c2oc3ccccc3c2COC(C)C)s1	AHR activator 74
COc1ccc(-c2c(-c3ccsc3)oc3ccc(N4CCOCC4)cc23)cn1	Bfl-1 A1 inh inconclusive, AHR activator 58.7 (no result: Efflux pump inh, VLA-4 inh)
COC(=O)c1ccc(NC(=O)CSC2=Nc3ccccc3C3CC=NN23)cc1 (stereo not given)	ALR inh 97
O=C(NNc1ccccn1)C(=O)NNS(=O)(=O)c1ccc(F)cc1	ALR inh 99
CC(=O)Nc1c(O)nc(SCC(=O)Nc2cccc(C)c2)[nH]c1=O	ALR inh 98.1
O=C1C(Nc2ccccc2)=C(NS(=O)(=O)c2ccccc2)C(=O)c2ccccc21	AHR activator 57
Cc1cccc2c(N=Nc3ccccc3)c(O)[nH]c12	AHR activator 76.2 (no result: ALR inh)
O=c1cc(CSc2ccc(Cl)cc2)nc(-c2ccncc2)[nH]1	none
CCOc1ccc(C(=O)COC(C)=O)cc1	none (no result: ALR inh)
Cc1ccccc1CSCC(=O)N1CCN(c2ccccc2)CC1	ALR inh 98.5
CN(c1ccccc1)S(=O)(=O)c1ccc(C(=O)Nc2nnc(C3CC3)s2)cc1	none (no result: ALR inh)
O=C1c2ccccc2C(O)(c2ccccc2)N1c1ccncc1 (stereo not given)	none (no result: ALR inh)
CCC(=O)OCCNc1cc(Sc2nccn2C)c2nonc2c1[N+](=O)[O-]	ALR inh 97
Cc1ccc(OCC(=O)N(Cc2nnc(-c3ccccc3Cl)o2)C2CC2)cc1C	none
O=c1cc(-c2ccccc2)nc(SCCOc2ccccc2Cl)[nH]1	none
Cn1c(=O)nc2n(Cc3ccccc3)c3cccc(Cl)c3cc-2c1=O	none
O=C(CCS(=O)(=O)c1ccc(Cl)cc1)NC1CCCC1	none
CC(C)(C)N(Cc1ccccc1)C(=O)COC(=O)CNC(=O)c1ccco1	Bfl-1 A1 inh 16
c1ccc(CCCN2CCN(c3ccccn3)CC2)cc1	none (no result: AHR activator)
CC(C)c1ccc(OCC(=O)Nc2ccc3oc(=O)ccc3c2)cc1	none
N=C1C(c2nc3ccccc3s2)=C(O)CN1C1CCCCC1	none
CCOC(=O)C(=NCCCN1CCOCC1)NNc1cccc(C(F)(F)F)c1	ALR inh 98.3, SUMO Mot1 rescue 324.1
C[C@H](CO)N1C[C@H](C)[C@@H](CN(C)Cc2ccccc2)Oc2ccc(NC(=O)CCCCCC(=O)Nc3ccccc3N)cc2C1=O	none
O=C(N/N=C(\c1ccccc1)c1cccnc1)c1cccc(F)c1	none
CC(C)c1ccc2c(c1)C(=O)NC(C)(C)C2	ALR inh 92
COC(=O)c1c(NC(=O)/C=C/C(=O)O)sc(C)c1-c1ccc(C)cc1	ALR inh 98
O=C(CSc1ccc2nnc(-c3ccccn3)n2n1)Nc1ccccc1F	none
CC(C(=O)NC1C=CS(=O)(=O)C1)N1C(=O)/C(=C/c2ccc(Cl)cc2)SC1=S (stereo not given)	none
Cc1ccc(C)c(N2CCN(S(=O)(=O)c3csc(C(N)=O)c3)CC2)c1	none
Cc1ccc(NC(=O)c2ccc3nc[nH]c3c2)cc1C	AHR activator 64.1
O=C(Nc1nc2c(Cl)cccc2s1)C1CC1	AHR activator 54.9
Cc1sc(NC(=O)C2=COCCO2)nc1-c1ccc(Cl)cc1	AHR activator 65
O=S(=O)(c1cccs1)N1CN(Cc2ccco2)c2nc3ccccc3nc21	Efflux pump inh 0.7
COC(=O)c1cccc(NC(=O)CN2CCN(c3ccc(OC)cc3)CC2)c1	ALR inh 88.3
Cc1cccc(NC(=O)CC2SC(=O)N(c3ccccc3)C2=O)c1 (stereo not given)	ALR inh 98
CCc1ccc(-c2cn3c(n2)SCC3)cc1	none
Cc1nc2c(C)cccc2c(SC(=N)N)c1CC=C(Cl)Cl	none
Cn1c(-c2ccc3c(c2)OCO3)cnc1NCc1cccc(O)c1	ALR inh 88
O=C(CSc1nncc2ccccc12)Nc1ccccc1	ALR inh 99
CC(=O)Nc1c(O)nc(SCC(=O)Nc2ccc(C(C)=O)cc2)[nH]c1=O	ALR inh 98.4
COc1ccc(S(=O)(=O)Cc2ccc(C(=O)N3CCN(C4CCCCC4)CC3)o2)cc1	ALR inh 91.7
Cc1ccccc1OCC(=O)OCC(=O)c1ccc(OCc2ccccc2)cc1	none
CCOC(=O)c1ccc(CNC(=O)C2CCC(=O)N(CCc3ccccc3)C2)o1 (stereo not given)	none
CC(=O)N1c2c(cc(Br)cc2S(=O)(=O)NCC2COc3ccccc3O2)CC1C (stereo not given)	none
COCCCn1c(=S)[nH]c2sc3c(c2c1=O)CCCC3	none
